# CF NFkB inh = cystic fibrosis NF-kB activation inhibition | KKLEB NF-kB-GFP reporter, PAF-induced, GFP fluorescence overnight | inhibition, % at 5 µM | actives 0.86% (n = 360,000);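 active means at least 50% inhibition at 5 µM, scaled per plate between neutral and stimulator controls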;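 further: PAF is a Pseudomonas aeruginosa culture filtrate used as stimulus; plate controls were PAF-stimulated DMSO wells for no effect and unstimulated DMSO wells for full effect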
# Beta2AR agonist = human beta-2 adrenergic receptor agonism by FAP; Am2.2-beta2AR cells, FAP receptor internalization, flow cytometry; response, % (concentration not given with the values); actives 0.43% (n = 340,000);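 active means response above a set limit, near 3 SD of response in nonfluorescent compounds, cut at about 42% in these data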
# TRPM1 prom inh = MITF TRPM1 promoter inhibition in SK-MEL-5 cells; SK-MEL-5 TRPM1 promoter luciferase, 24 h; inhibition, % at 12.5 µM; actives 0.83% (n = 330,000);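 active means mean inhibition across replicates of 60% or more, whatever share of single replicates reaches that level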
# KKLEB tox = CF airway cell cytotoxicity counter-screen; KKLEB CF airway cells viability, ATPlite luminescence, overnight; active compounds read low; cells stimulated with P. aeruginosa culture filtrate; activity change (cytotoxicity), % at 5 µM; actives 0.36% (n = 360,000); AID 602141;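 active means corrected activity change at or below -50% at 5 µM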
# HIF-2a block = HIF-2a inhibition; 786-0 RCC cells HIF-2a reporter, luciferase luminescence, overnight; inhibition, % at 18.8 µM; actives 0.72% (n = 360,000); AID 624352;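 active means inhibition of the luminescence signal of 40% or more relative to plate controls, in a single-dose primary screen at 18.75 µM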
# Peg3 prom inh-1 = inhibitors of Peg3 promoter | inhibition, % at 20 µM | AID 588405 | HeLa PEG-Prom luciferase reporter, luminescence, overnight | actives 1.7% (n = 360,000);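 active means inhibition of at least 50% at 20 µM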
# Peg3 prom inh-2 = Peg3 promoter inhibition confirmation | HeLa PEG-Prom luciferase reporter, luminescence, overnight | inhibition, % at 20 µM | shares compounds with Peg3 prom inh-1 | AID 602417 | actives 84% (n = 1,300);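 active means at 20 µM dose, 40% or more inhibition averaged across four replicates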
# CF NFkB conf = CF NF-kB inhibition confirmation, single concentration | shares compounds with CF NFkB inh | KKLEB CF airway cells, PAF-induced NF-kB-GFP fluorescence, overnight | inhibition, % at 5 µM | actives 64% (n = 1,300); in the data active means inhibition above about 40%;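 further: stimulus PAF is a Pseudomonas aeruginosa filtrate and not platelet activating factor; plate controls were DMSO wells with stimulus for no effect and unstimulated DMSO wells for full effect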
# Mdm2-MdmX confirm = Mdm2/MdmX (human) interaction inhibition, confirmed. shares compounds with HIF-2a block. actives 99% (n = 740). SaOS-2 split-luciferase Mdm2/MdmX complementation, luminescence. inhibition, % at 8 µM. AID 504601;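 active means mean inhibition of the luminescence signal across two replicates at or above 26 percent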
# Target sequence (O15151 whole entry, looked up): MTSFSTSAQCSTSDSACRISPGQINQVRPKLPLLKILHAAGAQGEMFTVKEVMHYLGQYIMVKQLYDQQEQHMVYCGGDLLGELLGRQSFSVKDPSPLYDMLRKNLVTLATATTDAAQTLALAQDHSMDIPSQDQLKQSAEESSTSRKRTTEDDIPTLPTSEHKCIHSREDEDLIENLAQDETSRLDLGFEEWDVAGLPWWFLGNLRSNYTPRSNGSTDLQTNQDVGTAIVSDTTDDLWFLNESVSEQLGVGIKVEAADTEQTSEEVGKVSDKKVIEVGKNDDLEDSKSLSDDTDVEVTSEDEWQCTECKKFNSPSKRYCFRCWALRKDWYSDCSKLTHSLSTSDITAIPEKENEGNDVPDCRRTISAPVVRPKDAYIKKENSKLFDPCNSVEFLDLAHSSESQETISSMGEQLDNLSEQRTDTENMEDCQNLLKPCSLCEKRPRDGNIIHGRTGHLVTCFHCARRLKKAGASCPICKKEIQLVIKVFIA
# Target sequence (Q00987 whole entry, looked up): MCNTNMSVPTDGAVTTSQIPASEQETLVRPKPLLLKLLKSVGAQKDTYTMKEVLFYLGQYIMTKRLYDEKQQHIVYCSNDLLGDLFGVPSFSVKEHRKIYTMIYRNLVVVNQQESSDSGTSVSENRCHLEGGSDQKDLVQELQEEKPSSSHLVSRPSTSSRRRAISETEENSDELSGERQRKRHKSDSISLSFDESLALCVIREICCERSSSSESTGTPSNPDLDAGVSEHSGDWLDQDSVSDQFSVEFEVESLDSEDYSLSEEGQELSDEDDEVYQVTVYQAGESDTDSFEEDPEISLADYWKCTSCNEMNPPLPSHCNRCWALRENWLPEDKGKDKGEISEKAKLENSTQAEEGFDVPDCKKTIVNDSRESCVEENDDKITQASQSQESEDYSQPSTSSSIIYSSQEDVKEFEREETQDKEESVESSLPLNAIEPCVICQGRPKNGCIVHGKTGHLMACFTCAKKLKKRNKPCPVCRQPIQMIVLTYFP
# HIF-2a inh conf = confirmation of HIF-2a inhibitors. 786-0 RCC cells, HIF-2a luciferase reporter luminescence, overnight. inhibition, % at 18.8 µM. shares compounds with HIF-2a block. AID 651580. actives 56% (n = 1,800);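 active means mean inhibition across four replicates of at least 40 percent at the single tested concentration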
# HIF-1a counter = inhibits HIF-1a reporter, a counter-screen for HIF-2a inhibitors; actives 72% (n = 1,800); inhibition, % at 18.8 µM; MiaPaCa-2 HIF-1a luciferase reporter, desferoxamine, overnight; AID 651589; shares compounds with HIF-2a block;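 active means mean inhibition of the reporter signal across four replicates at the single tested dose of 50% or more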
# The depositor's hits bear a star; · = not tested or not shown. Hits are enriched below; roughly 2.8% of the tested compounds scored in any of these assays.
SMILES,CF NFkB inh,Beta2AR agonist,TRPM1 prom inh,KKLEB tox,HIF-2a block,Peg3 prom inh-1,Peg3 prom inh-2,HIF-2a inh conf,HIF-1a counter,others
CC(C)Sc1nc(-c2cccs2)nc2cc(Cl)ccc12,·,·,·,·,5,·,·,·,·,
CS(=O)(=O)Nc1cccc(NC(=O)C2Cc3c(-c4ccccc4)ccnc3O2)c1 (stereo not drawn),1,·,·,-1,47*,51*,57*,22,85*,
CCN(CCNC(=O)C1CCN(S(=O)(=O)c2c(C)noc2C)CC1)c1ccccc1,-13,-4,8,5,11,3,·,·,·,
CC1=C(C(=O)OCc2ccc3c(c2)OCO3)C(c2ccccc2)NC(=O)N1 (stereo not drawn),84*,-5,28,-30,37,51*,62*,·,·,Mdm2-MdmX confirm=96*
O=C(CN1C(=O)c2ccccc2S1(=O)=O)c1ccc2c(c1)OCCCO2,-14,-4,82*,0,93*,99*,95*,99*,104*,Mdm2-MdmX confirm=96*
CCc1nc2ccc(C(=O)NCCCN3CCCC3=O)cn2c1N(CCC(C)C)CCN(C)C,1,·,·,4,-2,4,·,·,·,
Cc1ccc2nc(-c3ccccc3)cn2c1,-14,-4,88*,5,73*,89*,78*,89*,84*,
COc1cc2ncnc(NCc3ccco3)c2cc1OC,-10,0,7,2,13,-2,·,·,·,
COc1cc(OC)cc(C(=O)N2CCN(Cc3ccccc3C(F)(F)F)CC2)c1,22,7,-11,-10,13,5,·,·,·,
COc1cc(SC)ccc1C(=O)Nc1nc2ccccc2[nH]1,38,-17,97*,-96*,96*,109*,96*,99*,107*,
COc1ccc(C=NNC(=O)CCCCC(=O)NN=Cc2ccc(OC)cc2)cc1,-35,-6,-10,0,-15,-9,·,·,·,
O=c1c2ccccc2cnn1-c1nc2ccccc2[nH]1,-14,-7,93*,-51*,92*,107*,95*,94*,99*,
Cc1cccc(C)c1NS(=O)(=O)c1ccc(NC(=O)c2ccc(Cl)c([N+](=O)[O-])c2)cc1,-1,8,-6,-3,91*,106*,98*,25,108*,Mdm2-MdmX confirm=102*
O=C(NCc1cccs1)c1csc([C@@H]2C[C@H](O)[C@@H](CO)O2)n1,6,·,·,-19,13,4,·,·,·,
CC(NC(=O)c1ccc([N+](=O)[O-])o1)C12CC3CC(CC(C3)C1)C2 (stereo not drawn),100*,0,70*,-70*,64*,86*,77*,21,103*,
COc1ccc(NC(=O)C2c3ccccc3OCC(=O)N2Cc2ccc3c(c2)OCO3)cc1 (stereo not drawn),·,·,·,·,11,·,·,·,·,
CCC1Nc2ncnc(N3CCc4ccccc4C3)c2N(Cc2ccc(Cl)cc2)C1=O (stereo not drawn),40,7,12,-10,24,48,·,·,·,
COc1cc(OC)c(C(=O)C=Cc2ccc(OC)c(OC)c2)c(OC)c1,35,1,21,-13,37,16,·,·,·,
Cc1ccc(C(=O)OCC(=O)Nc2ccccc2C(F)(F)F)cc1S(=O)(=O)N1CCOCC1,-4,5,5,11,8,0,·,·,·,
C/C=C(/C)C(=O)OC1CC(C)(C)C[C@H]2C3=CC[C@@H]4[C@@]5(C)CCC(O[C@@H]6O[C@@H](C(=O)O)[C@@H](O)C(O[C@@H]7OC[C@H](O)[C@@H](O)[C@@H]7O[C@@H]7OC(CO)C(O)[C@@H](O)[C@@H]7O)C6O[C@@H]6OC(CO)C(O)C(O)C6O)[C@@](C)(CO)[C@@H]5CC[C@]4(C)[C@]3(C)CC(O)[C@@]12CO (stereo partly drawn),4,11,53,12,24,-5,·,·,·,
Cc1ccc(/C=C2\SC(=S)N(CCCC(=O)Nc3ccccn3)C2=O)cc1,16,·,79*,1,84*,53*,75*,·,·,Mdm2-MdmX confirm=93*
Cc1nc(-c2ccc(F)cc2)c(CC(=O)N(C)CC(=O)Nc2ccc(Cl)c(C(F)(F)F)c2)s1,19,16,-3,-26,8,58*,56*,·,·,
COc1ccc(C(=O)Nc2ccc(C)cn2)c(OC)c1,-17,-29,75*,-63*,62*,74*,52*,76*,85*,
COCCn1c(C)cc(C(=O)COC(=O)c2cccc(O)c2)c1C,-8,4,43,-4,38,75*,68*,·,·,
Cc1cc2c(c(/C=C/C(=O)c3ccccc3)c1)OC1(C=C2)Oc2ccccc2C(=O)N1C (stereo not drawn),62*,5,40,-23,80*,80*,99*,62*,105*,CF NFkB conf=-122
SMILES,CF NFkB inh,Beta2AR agonist,TRPM1 prom inh,KKLEB tox,HIF-2a block,Peg3 prom inh-1,Peg3 prom inh-2,HIF-2a inh conf,HIF-1a counter,others
CC(=O)Nc1ccc(NC(=O)CSc2ncc(C(=O)Nc3ccc(Cl)cc3)c(=O)n2C)cc1,21,29,2,-12,-60,-74,·,·,·,
O=C(O)c1cccc(N/N=C/c2cccs2)c1,-27,-1,77*,6,82*,83*,68*,86*,-5,
COc1ccc(OCc2cccc(C(=O)O)c2)cc1,0,0,97*,-5,93*,96*,90*,97*,7,Mdm2-MdmX confirm=93*
Nc1ccn([C@@H]2O[C@H](C(=O)Nc3cc(C(F)(F)F)cc(C(F)(F)F)c3)[C@@H](O)[C@H]2O)c(=O)n1,15,·,·,-4,4,9,·,·,·,
CC(C)C[C@H]1CN([C@@H](CC(C)C)CN2CCCC2CN2C(=S)NC[C@@H]2Cc2ccccc2)C(=S)N1CC1CCCCC1 (stereo partly drawn),·,·,·,·,-4,·,·,·,·,
CC(C)c1ccc(S(=O)(=O)NCCCN2CCOCC2)cc1,10,·,·,-3,9,5,·,·,·,
COc1ccc(C#Cc2c(-c3ccsc3)oc3ccc(N4CCOCC4)cc23)cc1,20,9,-34,-7,-150,-75,·,·,·,
CCOC(=O)[C@]12CCC=C1N(Cc1cccc3ccccc13)C(=O)[C@H](CC(=O)NCc1ccc(C)o1)C2,·,·,·,·,-7,·,·,·,·,
COc1ccccc1NC(=O)CN1CCC(c2nc3ccc(C)cc3[nH]2)CC1,17,-1,-10,-7,30,14,·,·,·,
c1ccc(-c2noc(-c3ccc4c(c3)OCO4)n2)nc1,-6,-19,92*,-45,80*,87*,81*,85*,87*,
O=[N+]([O-])c1cc(Cl)cc(/C=N\Nc2ccccn2)c1O,85*,6,58,-93*,8,55*,55*,·,·,Mdm2-MdmX confirm=88*
COc1ccc(C(C(=O)NCc2ccccc2)n2c(-c3ccccn3)nc3ccccc32)cc1 (stereo not drawn),·,·,·,·,1,·,·,·,·,

# Screens: PubChem BioAssay, several laboratories
